Source: PubChem BioAssay (NCATS)
Inconclusive results are not listed. Entries that show only a call come without a potency. Active and inactive are the calls of the source. Calls follow the shape of the dose curve; as a rule, active = well fitted activation curve with a large enough effect; inconclusive = small, poorly fitted or top-dose-only effect; inactive = flat fitted curve, though single readings scatter.

Experiment: Validation screen for small molecules that induce DNA re-replication in MCF 10A normal breast cells (AID 463097); also: nearly all actives have a fitted effect of over 60% in size
Details: MCF 10A cells, DNA re-replication phenotype imaging; series mostly up to 46.1 µM
Procedure, shortened: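 Following 48 hr compound incubation (37 C, 5% CO2), MCF 10A cells receive Hoechst for 40 min at 37 C. Nuclei are then scanned (excitation 405 nm, emission 500-530 nm) for total fluorescence intensity.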
Potency is read from the fitted curve at half-maximal effect.

SMILES	Potency
C[N+]1(C)CCOC(O)(c2ccc(-c3ccc(C4(O)C[N+](C)(C)CCO4)cc3)cc2)C1 (stereo not given)	inactive
COc1ccc2[nH]cc(CCN)c2c1	inactive
NC(CCCCCP(=O)(O)O)C(=O)O (stereo not given)	inactive
CC(C)NP(=O)(NC(C)C)OP(=O)(NC(C)C)NC(C)C	inactive
C[C@]12Cc3cn4c(nc3C=C1CCC1C2CC[C@@]2(C)[C@H]1CC[C@@]2(O)C#N)nc1ccccc14 (stereo not given in full)	12.6 µM (active)
CCCN1CC[C@@H]2c3cc(O)ccc3CC[C@@H]21	inactive
NCCCP(=O)(O)O	inactive
C[N+](C)(C)CCOC(=O)CBr	inactive
C=CCN1C[C@@H](C)N([C@H](c2ccc(C(=O)N(CC)CC)cc2)c2cccc(OC)c2)C[C@@H]1C	inactive
Cc1o[nH]c(=O)c1CC(N)C(=O)O (stereo not given)	inactive
C[N+](C)(C)CC#CCN1CCCC1=O	inactive
NC(C(=O)O)c1cc(=O)[nH]o1 (stereo not given)	inactive
O=C(O)c1cc[c]([Hg][Cl])cc1	inactive
C[Se]C[C@H](N)C(=O)O	inactive
CO[C@H]1CC=C2CCN3CCC4=C(CC(=O)OC4)[C@]23C1	inactive
COc1ccc(CNC(=O)/C=C/c2ccc3[nH]cc(CCN(C)C)c3c2)cc1	inactive
COc1ccc(OC)c(C(O)C(C)N)c1 (stereo not given)	inactive
CC12NC(Cc3ccccc31)c1ccccc12 (stereo not given)	inactive
NC(=O)c1ccc(OCC(O)CN2CC=C(c3ccc(F)cc3)CC2)cc1 (stereo not given)	inactive
C=CCN1CC[C@]23c4c5ccc(O)c4O[C@H]2/C(=N/NC(=O)c2ccccc2)CC[C@@]3(O)[C@H]1C5	inactive
